# Most compounds without a hit are left out; they make up all but 20% or so of the library.
# Pf growth 96h – P. falciparum growth inhibition at 96 hour, primary screen for plastid delayed-death inhibitors. P. falciparum luciferase reporter growth, 96 h. Potency, µM (series often up to 28.7 µM), for inactives: at the highest dose activity change, negative = inhibition, hits mostly inhibitors. actives 6.9% (n = 320,000); note: potency is the fitted concentration of half-maximal effect; % is set by controls: 0 for no effect and ±100 for the full control effect
#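 Two-generation exposure (96 h) targets delayed-death phenotype. Reporter parasites carrying integrated firefly luciferase, in red cells at 2% hematocrit and 0.05% parasitemia final, kept at 37 C, 5% CO2; luminescence loss indicates inhibition.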
# Shiga inhibitor – blocks Shiga toxin action in Vero cells; Vero cells, Shiga toxin protein synthesis inhibition reporter; inhibition, % at 38.7 µM; actives 9.2% (n = 290,000); AID 2315; in the data active = inhibition mostly above about 28%, no sharp cut-off; inactive = mostly below about 43%; note: 0% is about no effect
# Cycloheximide cs – counter-screen for Shiga toxin inhibitors: cycloheximide protein synthesis inhibition | max response, % | actives 12% (n = 300,000) | cell reporter, cycloheximide protein synthesis inhibition counterscreen | AID 2314; in the data active = max response mostly above about 13%, no sharp cut-off; inactive = mostly below about 14%; note: read at 38.3 µM for the half of the compounds with a filed dose; 0% is about no effect
# Pf growth 48h – P. falciparum growth inhibition at 48 hours (one generation). AID 504832. Potency, µM (highest dose often 28.7 µM), inactives show at the top dose activity change, negative = inhibition, usual class: inhibitors. P. falciparum luciferase growth in erythrocytes, 48 h. actives 5.9% (n = 310,000); note: potency is the fitted concentration of half-maximal effect; % is set by controls: 0 for no effect and ±100 for the full control effect
#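 Firefly luciferase activity from engineered P. falciparum reports growth; inhibitors lower the luminescent signal. Cultures contained 2% hematocrit erythrocytes at 0.1% final parasitemia.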
# HCMV inh – inhibitors of human cytomegalovirus. HFF cells, HCMV-luciferase reporter, 72 h; active compounds read low. activity change, negative = inhibition, % at 57.5 µM. actives 4.5% (n = 410,000); in the data active = activity change below about -60%; inconclusive = no clear call, values can overlap the other calls; inactive = above about -39%; note: % is set by controls: 0 for no effect and ±100 for the full control effect
#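 Cell-based, HFFs, 1000 cells/well, 16 h 37C; cpds in DMSO + HCMV-luc, MOI 1 PFU/cell; 72 h 37C; OneGlo luminescence after 5 min RT; norm. to buffer vs Salinomycin 10uM.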
# An asterisk follows results filed as active; ? = inconclusive; . = no result given; + = active, no number; ! = not active in a repeat. Unless noted, calls come from the whole dose curve; as a rule, active = well fitted inhibition curve with a large enough effect; inconclusive = small, poorly fitted or top-dose-only effect, or another doubt; inactive = no such curve, though single readings can be large or run the other way.
SMILES,Pf growth 96h,Shiga inhibitor,Cycloheximide cs,Pf growth 48h,HCMV inh
COc1ccc(OCCSc2nnc(-c3ccoc3C)n2C)cc1,?,7,0,8.3µM*,3
CC(C)Oc1ccccc1/C=N/NC(=O)C1CCCC1,2.6µM*,-5,1,-3%,39
Cc1ccc2nc(-c3ccncc3)c(NC3CCCC3)n2c1,?,5,6,-24%,-65*
CCCCn1c(SCC(=O)N(CC)C2CCS(=O)(=O)C2)nc2cc(S(N)(=O)=O)ccc21 (configuration not stated),-8%,-8,-3,-16%,?
CCC(CC)c1nnc(NC(=O)CSCc2c(C)noc2C)s1,.,.,.,.,-17
O=C(COc1ccc2c(c1)OCO2)Nc1ccc2c(c1)oc1ccccc12,1%,-1,4,-2%,8
CCC(=O)Nc1cccc(C(=O)OC)c1,-1%,10,-2,46%,-35
Cc1cc(O)c(C(=O)/C=C/c2ccccc2)c(=O)o1,?,44*,14,?,-92*
COc1ccc(Nc2nc(-c3cccc(Cl)c3)c3c(n2)-c2ccccc2OC3)cc1,.,.,.,.,-25
Cc1ccc2nc(NC(=O)CCn3c(=O)sc4ccccc43)sc2c1,18%,11,1,1%,16
COc1ccc(C(F)(F)F)cc1N/C=C/c1nnnn1-c1ccc2ccccc2c1,16%,11,-5,-6%,26
Cc1cc(=O)[nH]c(N/N=C/c2ccc(F)cc2)n1,-53%,9,13*,40%,12
Cc1ccc(Cn2cc(CN3CC(N4CCN(CCN(C)C)CC4)CS3(=O)=O)nn2)cc1 (configuration not stated),.,.,.,.,1
COC(=O)[C@]12CCCCC=C1N(Cc1ccccc1)C(=O)[C@H](CC(=O)NCCCN1CCCC1=O)C2,.,.,.,.,34
CC(=O)CC(=O)Nc1cccc2c1CCCC2,4%,49,-5,36%,-2
Cc1ccc(/C=C2/Sc3ccccc3N(CC(=O)NCC3CCCO3)C2=O)cc1 (configuration not stated),-12%,-5,1,-8%,.
CC(=O)Nc1ccc(S(=O)(=O)Nc2ccc3c(c2)OCCO3)cc1Cl,13%,-7,-2,7%,-88*
CC(=O)N1c2ccc(S(=O)(=O)N3CCCCC3)cc2CC1C(=O)Nc1cccc(C)c1 (configuration not stated),-27%,-7,-14,?,-29
CC(=O)c1ccc(N2CCN(C(=O)/C=C/c3ccc(S(=O)(=O)NCc4ccco4)cc3)CC2)cc1,?,30,11,2%,-66*
COc1ccc(CNc2ncnc3c2[nH]c2cc(OC)c(OC)cc23)cc1,1.7µM*,-10,-1,2.1µM*,-9
O=C(NNC(=S)NC(=O)c1cccnc1)c1ccc(F)cc1,-64%,39*,28*,-1%,-17
CCc1ccc(NC(=O)Cn2c(=O)n(CCCC(=O)NCc3ccccc3OC)c(=O)c3ccccc32)cc1,.,.,.,.,15
CCOc1ccc(CSCCNC(=S)Nc2ccc(OC)cc2)cc1,?,46,2,8.3µM*,-81*
CCc1cccc(NC(=O)Cn2ncc3c([nH]c4ccc(C)cc43)c2=O)c1,.,.,.,.,9
CCN(C[C@H]1N[C@@](Cc2ccccc2)(C(=O)OC)[C@H]2C(=O)N(C)C(=O)[C@@H]12)C(=O)Nc1ccc(Cl)cc1,.,.,.,.,5
SMILES,Pf growth 96h,Shiga inhibitor,Cycloheximide cs,Pf growth 48h,HCMV inh
CCCc1nc2ccccc2n1Cc1ccccc1OC,1%,-8,9,?,?
O=C(CSc1nc(SCC(=O)NCc2ccccc2)n(-c2ccccc2)n1)NCc1ccccc1,9.3µM*,-13,-3,.,-15
COc1ccc(-n2c(C)cc3cc(OC(C)=O)ccc32)cc1,46%,24,11*,13%,-4
C=CCN1CCCC1CNC(=O)c1cc2[nH]nnc2cc1OC (configuration not stated),0%,.,.,?,-68*
Cc1ccc(C(=O)Nc2ccc(Cl)c(-c3nc4ncccc4o3)c2)c(C)c1,.,.,.,.,16
Cc1ccc(C(=O)Nc2ccc3c(c2)nc2n3CCSC2)cc1,.,52,31*,5%,?
COC(=O)c1ccccc1NC(=O)Cn1c(=O)n(CCCCC(=O)NCc2ccc3c(c2)OCO3)c(=O)c2ccccc21,.,.,.,.,27
COc1ccc(C2=Nn3c(nnc3-c3ccccc3OC)SC2)cc1OC,3.7µM*!,-9,2,10µM*,-97*
Nc1cc(=O)[nH]c(SCC(=O)N2CCN(S(=O)(=O)c3ccc4ccccc4c3)CC2)n1,-16%,3,-4,10%,4
CCCCCc1ccc(-c2ccc(C(=O)Oc3ccc(C(=O)OC)cc3)cc2)nc1,.,.,.,.,17
Cc1cccc(N2CCN(C(=O)c3cc4c(=O)n(C)c5ccccc5c4n3C)CC2)c1C,26%,-11,-3,.,?
COc1ccc(-c2cccc(C(=O)N3CCOCC3)c2)cc1,10%,57*,30*,13%,57
CC1(C)N=C(N)N=C(N)N1c1ccc(OCC(=O)N2CCOCC2)cc1,.,.,.,.,-40
COc1cccc(OCCOc2ccc(/C=C3/SC(=S)NC3=O)cc2)c1,38%,2,-1,14%,43
COc1cccc(CC2(CO)CCN(Cc3cccn3-c3cccnc3)CC2)c1,?,-40,-2,-10%,5
COc1cc(NC(=O)COc2ccc(F)cc2)nc(OC)n1,13µM*,7,0,12%,-16
Cc1ccc(SCCCCN2CCNCC2)cc1,12%,+,37*,39%,-1
C[C@H]1CCC/C=C/[C@@H]2C[C@H](O)C[C@H]2[C@@H](O)/C=C/C(=O)O1,.,.,.,.,-76*
COc1cccc(-n2cc(-c3ccc(F)cc3)[nH]c2=S)c1,-58%,86*,37*,-24%,-11
CCO[C@@H]1OC(C(=O)N2CCOCC2)=C[C@H](c2cn(C(C)=O)c3ccccc23)[C@H]1CCCO,40%,-11,8,6%,-19
CN(C)CCCN(C(=O)c1cc2ccccc2oc1=O)c1nc2ccc(F)cc2s1,-14%,20,13*,21%,-12
O=C(CN(c1ccc(F)cc1)S(=O)(=O)c1ccc2c(c1)OCCO2)N1CCOCC1,1µM*,-2,-2,7%,34
NC(=O)C[n+]1cccc(CNC(=O)c2ccc(OC(F)F)cc2)c1,27%,10,0,31%,-15
Cc1ccccc1C(=O)NCCCc1ccccc1,?,140*,39*,72%,-39
Cc1cc2nc(-c3ccc(Cl)cc3)c(CC(C)(C)C)n2c(C)c1Br,.,.,.,.,33
COc1ccc(CNC(=O)CCSCc2ccccc2C)cc1,3.3µM*,26,1,25%,17
O=C(c1ccc2c(c1)N(Cc1cccc(Cl)c1)C(=O)c1ccccc1S2(=O)=O)N1CCN(c2cccc(C(F)(F)F)c2)CC1,.,.,.,.,-12
